Values without a mark were called inactive. Inconclusive results are not listed. Active and inactive are the calls of the source. Unless noted, calls come from the whole dose curve.

A short description of assay [1]: Nuclear factor erythroid 2-related factor 2/antioxidant responsive element (Nrf2/ARE) small molecule agonists: qHTS cell viability counter screen in human keratinocytes (AID 1919968; active = well fitted curve in the direction sought with a large enough effect in the repeat runs; an effect the other way counts as inactive or inconclusive; note: nearly all actives have a fitted effect of over 55% in size; note: potency is the fitted concentration of half-maximal effect). In a few lines:
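Stably transfected HaCaT (KeratinoSens), 1,500/well. Test agents in DMSO were applied for 23 h, 37 C/5% CO2. CellTiter-Fluor was incubated 1 h before the fluorescence read.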

Assay [2] in a line: Nuclear factor erythroid 2-related factor 2/antioxidant responsive element (Nrf2/ARE) small molecule agonists: luciferase reporter gene qHTS assay in human keratinocytes (AID 1919969). Note: nearly all actives have a fitted effect of over 35% in size.
Assay [3] addresses Gonadotropin-releasing hormone receptor (Homo sapiens) (UniProt P30968). The experiment in a line: Human gonadotropin-releasing hormone receptor (GnRHR) small molecule agonists, calcium flux assay in GnRHR-HEK293 cells (AID 1920063). Note: nearly all actives have a fitted effect of over 35% in size. The method, boiled down:
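Stable human GnRHR HEK293 line. 18 h plating, then calcium dye for 1 h at 37 C. Agonist-mode compound addition from DMSO stocks; fluorescence monitored 3 min.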

For assay [4], the target named is KiSS-1 receptor (Homo sapiens) (UniProt Q969F8). Put plainly: Human kisspeptin (KISS1R) small molecule agonists, calcium flux assay in KISS1R-HEK293 cells (AID 1920064; active = well fitted curve in the direction sought with a large enough effect in the repeat runs; an effect the other way counts as inactive or inconclusive). The method, boiled down:
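After overnight (18 h) culture at 37 C/5% CO2, human KISS1R-HEK293 cells received calcium dye for 1 h, then test compound; emission at 540 nm (excitation 480 nm) was tracked for 3 min.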
In general terms: A change in cytosolic calcium serves as a functional read-out for many receptors and channels.

Assay [5] in a line: G protein-coupled receptor (GPCR) small molecule agonists, calcium flux assay: HEK293 wild type cell line counter screen (AID 1920065). The method, boiled down: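 Following 18 h incubation at 37 C/5% CO2, plates got calcium dye for 1 h; compounds, ATP or DMSO were then pinned in and fluorescence followed kinetically (480/540 nm).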
Assay [6] is described as follows: p53 small molecule agonists, cell-based qHTS assay with human liver microsomes (AID 1963577).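 Note: p53 response element beta-lactamase reporter cells with liver microsomes plus NADPH.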 The method, boiled down: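 HLM-supplemented p53RE-bla reporter assay: 16 h compound exposure at 37 C, microsomes and NADPH each 0.5 mg/mL final, read by fluorescence intensity.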
(In general: Quantitative high-throughput screening tests each substance at several concentrations.)

Assay [7] in a line: p53 small molecule agonists, cell-based qHTS assay with rat liver microsomes: qHTS cell viability counter screen (AID 1963580). Note: nearly all actives have a fitted effect of over 45% in size. In a few lines:
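After the beta-lactamase ratio was read, CellTiter-Glo was added to the same wells and luminescence measured at 30 min; cells had been treated 16 h at 37 C with compounds, rat liver microsomes and NADPH (0.5 mg/mL final each).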

In assay [8] the target is 5-hydroxytryptamine receptor 2A (Homo sapiens) (UniProt P28223). The experiment in a line: 5-hydroxytryptamine receptor 2A (HTR2A) small molecule agonists, cell-based qHTS assay (AID 1963587). Note: nearly all actives have a fitted effect of over 30% in size. In a few lines: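 CHO cells stably expressing human HTR2A, plated 18 h, loaded with calcium dye 1 h at 37 C. Agonist mode: compounds added and intracellular calcium fluorescence recorded kinetically for 2 min at 1 sec intervals.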

Assay [9] has as its target Muscarinic acetylcholine receptor M1 (Homo sapiens) (UniProt P11229). Put plainly: Cholinergic receptor muscarinic 1 (CHRM1) small molecule antagonists, cell-based qHTS assay (AID 1963588). Note: nearly all actives have a fitted effect of over 40% in size. Note: potency is the fitted concentration of half-maximal effect. The method, boiled down:
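Compounds were tested at 15 concentrations in three independent runs. Dye-loaded CHRM1-CHO cells were exposed 5 min at room temperature before stimulation by acetylcholine added at 50nM. Intracellular calcium was read kinetically on FDSS for 3 min.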

Assay [10] shares this target. The experiment in a line: Cholinergic receptor muscarinic 1 (CHRM1) small molecule agonists, cell-based qHTS assay (AID 1963589). Note: nearly all actives have a fitted effect of over 35% in size. In a few lines: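 Kinetic fluorescence (1 s intervals) of calcium-sensitive dye in human M1 CHO cells after compound addition; cells pre-incubated 18 h at 37 C/5% CO2 and dye-loaded 1 h.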
The nature of assay [11]: cAMP Responsive Elements (CRE) small molecule agonists, cell-based qHTS assay (AID 1963590). In a few lines:
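Test agents in DMSO were incubated 3 h at 37 C/5% CO2 with CRE-bla HEK 293T cells seeded 18 h earlier; LiveBLAzer B/G FRET substrate was added and read after 2 h at room temperature.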

A short description of assay [12]: cAMP Responsive Elements (CRE) small molecule antagonists, cell-based qHTS assay (AID 1963591; active = well fitted inhibition curve with a large enough effect in the signal ratio in the repeat runs, not every such curve was filed as active; the % refers to the signal ratio). The method, boiled down:
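Reporter line CRE-bla HEK 293T in dialyzed-FBS DMEM; cells preincubated 18 h, treated 3 h with compound plus NKH477 (0.25 uM final); LiveBLAzer FRET, 2 h RT.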

Assay [13] concerns the target Beta-2 adrenergic receptor (Homo sapiens) (UniProt P07550). The experiment in a line: Adrenergic beta2 receptor (ADRB2) small molecule antagonists, cell-based qHTS assay (AID 1963592). Note: series mostly up to about 92 µM; nearly all actives have a fitted effect of over 50% in size. In a few lines: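 Assay format: CHO-ADRB2 cells, 18-20hr seeding at 37C/5% CO2, then compound plus 1nM isoproterenol agonist mix for 0.5hr RT. Homogeneous time-resolved fluorescence cAMP detection after 1hr, expressed as 665/615 nm ratio.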

For assay [14], the target named is D(2) dopamine receptor (Homo sapiens) (UniProt P14416). Put plainly: Dopamine D2 receptor (DRD2) small molecule agonists, cell-based qHTS assay (AID 1963594). Note: nearly all actives have a fitted effect of over 35% in size. The method, boiled down: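 HEK293 cells stably expressing human DRD2, pre-treated with PDE inhibitor Ro20-1724 (0.1 mM final) and compound 10 min at room temperature, then stimulated with NKH477 (200nM […]) for 30 min. cAMP read by HTRF (665/620 nm).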

Assay [15] is described as follows: p53 small molecule agonists, cell-based qHTS assay with human liver microsomes: qHTS cell viability counter screen (AID 1963579). Note: nearly all actives have a fitted effect of over 45% in size. The method, boiled down: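 Viability of p53RE-bla cells is measured as CellTiter-Glo luminescence following a 16 h, 37 C incubation with compound, liver microsomes from human donors and NADPH.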
In assay [16] the target is D(2) dopamine receptor (Homo sapiens) (UniProt P14416). Put plainly: Dopamine D2 receptor (DRD2) small molecule antagonists, cell-based qHTS assay (AID 1963595; active = well fitted inhibition curve with a large enough effect in the signal ratio in the repeat runs, with a control signal flat; the % refers to the signal ratio; note: potency is the fitted concentration of half-maximal effect). The method, boiled down:
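HTRF cAMP read-out at 665 and 620 nm emission (340 nm excitation). Antagonist mode: compounds were tested against 12 nM quinpirole in DRD2-HEK293 cells, with 200 nM NKH477 raising cAMP and 0.1 mM Ro20-1724 blocking its breakdown.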

Assay [17] in a line: p53 small molecule agonists, cell-based qHTS assay with rat liver microsomes (AID 1963578). The method, boiled down: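 Quantitative HTS of the Tox21 10K library: p53RE-bla cells, rat liver microsomes plus NADPH at 0.5 mg/mL final each, 16 h at 37 C, beta-lactamase fluorescence detection.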
Assay [18] in a line: p53 small molecule agonists, cell-based qHTS assay: qHTS cell viability counter screen (AID 1963581). Note: nearly all actives have a fitted effect of over 45% in size. The method, boiled down: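 qHTS counter screen: 16 h compound exposure at 37 C of p53RE-bla HCT-116 cells (4,000 per well, seeded 5 h prior), cell viability by ATP luminescence.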
Assay [19] is described as follows: p53 small molecule agonists, cell-based qHTS assay (AID 1963582; active = well fitted activation curve with a large enough effect in the signal ratio in the repeat runs, not every such curve was filed as active; the % refers to the signal ratio). In a few lines: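 Measured: fluorescence from cleaved LiveBLAzer substrate. System: p53RE-bla cells, 16 h compound treatment at 37 C, 2 h substrate step at room temperature.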
For assay [20], the target named is 5-hydroxytryptamine receptor 2A (Homo sapiens) (UniProt P28223). Put plainly: 5-hydroxytryptamine receptor 2A (HTR2A) small molecule antagonists, cell-based qHTS assay (AID 1963586). Note: nearly all actives have a fitted effect of over 45% in size. In a few lines:
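CHO cells stably expressing human HTR2A were plated for 18 h at 37 C, then loaded with calcium dye for 1 h. Compounds were preincubated 5 min at room temperature before DOI (4 nM solution) was added. Kinetic fluorescence was read for 3 min.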

D(2) dopamine receptor (Homo sapiens), sequence (P14416 whole entry, looked up): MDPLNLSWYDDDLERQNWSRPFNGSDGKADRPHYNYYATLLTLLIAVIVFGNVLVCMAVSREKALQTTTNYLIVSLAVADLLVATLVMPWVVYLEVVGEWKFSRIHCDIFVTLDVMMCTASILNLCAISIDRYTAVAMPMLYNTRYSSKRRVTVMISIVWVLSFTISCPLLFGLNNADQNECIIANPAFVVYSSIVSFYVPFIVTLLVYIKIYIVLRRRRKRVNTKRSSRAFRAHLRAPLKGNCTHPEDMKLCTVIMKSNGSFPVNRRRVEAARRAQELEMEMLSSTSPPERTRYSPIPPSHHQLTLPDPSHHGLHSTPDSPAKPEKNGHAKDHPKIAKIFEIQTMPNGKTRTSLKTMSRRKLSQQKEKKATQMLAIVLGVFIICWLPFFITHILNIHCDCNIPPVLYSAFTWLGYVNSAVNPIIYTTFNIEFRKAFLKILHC
Beta-2 adrenergic receptor (Homo sapiens), sequence (P07550 whole entry, looked up): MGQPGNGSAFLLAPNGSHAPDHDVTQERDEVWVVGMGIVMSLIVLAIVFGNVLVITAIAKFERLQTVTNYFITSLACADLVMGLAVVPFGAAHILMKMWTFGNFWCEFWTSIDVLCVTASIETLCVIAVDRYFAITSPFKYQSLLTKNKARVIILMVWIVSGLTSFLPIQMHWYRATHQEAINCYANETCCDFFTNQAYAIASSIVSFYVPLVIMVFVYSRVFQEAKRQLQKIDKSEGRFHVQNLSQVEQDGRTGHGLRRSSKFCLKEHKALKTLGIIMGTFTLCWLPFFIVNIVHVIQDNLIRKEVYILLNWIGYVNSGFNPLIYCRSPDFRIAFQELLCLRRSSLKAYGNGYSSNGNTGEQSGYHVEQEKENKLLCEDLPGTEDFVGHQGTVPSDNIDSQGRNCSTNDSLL
5-hydroxytryptamine receptor 2A (Homo sapiens), sequence (P28223 whole entry, looked up): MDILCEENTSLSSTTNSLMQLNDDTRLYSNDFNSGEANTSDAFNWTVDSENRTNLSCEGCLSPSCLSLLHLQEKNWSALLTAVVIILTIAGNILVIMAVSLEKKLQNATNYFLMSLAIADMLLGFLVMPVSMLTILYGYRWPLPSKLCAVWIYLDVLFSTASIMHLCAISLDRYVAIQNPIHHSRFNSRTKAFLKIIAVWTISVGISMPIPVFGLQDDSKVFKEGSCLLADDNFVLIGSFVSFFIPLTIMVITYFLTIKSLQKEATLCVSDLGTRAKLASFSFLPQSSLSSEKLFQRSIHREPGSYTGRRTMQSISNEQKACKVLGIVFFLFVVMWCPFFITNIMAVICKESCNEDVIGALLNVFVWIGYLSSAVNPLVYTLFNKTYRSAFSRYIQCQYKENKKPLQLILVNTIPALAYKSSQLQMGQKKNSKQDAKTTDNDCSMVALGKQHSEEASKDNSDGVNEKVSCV
KiSS-1 receptor (Homo sapiens), sequence (Q969F8 whole entry, looked up): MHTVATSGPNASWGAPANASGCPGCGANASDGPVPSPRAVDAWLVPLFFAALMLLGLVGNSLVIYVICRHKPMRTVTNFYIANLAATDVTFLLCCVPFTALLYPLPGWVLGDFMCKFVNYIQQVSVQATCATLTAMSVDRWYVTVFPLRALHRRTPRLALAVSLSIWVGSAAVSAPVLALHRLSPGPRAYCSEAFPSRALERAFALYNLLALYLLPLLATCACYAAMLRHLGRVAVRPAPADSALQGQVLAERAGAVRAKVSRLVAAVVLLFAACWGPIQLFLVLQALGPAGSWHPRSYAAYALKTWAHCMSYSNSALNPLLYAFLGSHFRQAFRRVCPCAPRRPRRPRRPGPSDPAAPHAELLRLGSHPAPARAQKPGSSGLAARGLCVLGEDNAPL
Gonadotropin-releasing hormone receptor (Homo sapiens), sequence (P30968 whole entry, looked up): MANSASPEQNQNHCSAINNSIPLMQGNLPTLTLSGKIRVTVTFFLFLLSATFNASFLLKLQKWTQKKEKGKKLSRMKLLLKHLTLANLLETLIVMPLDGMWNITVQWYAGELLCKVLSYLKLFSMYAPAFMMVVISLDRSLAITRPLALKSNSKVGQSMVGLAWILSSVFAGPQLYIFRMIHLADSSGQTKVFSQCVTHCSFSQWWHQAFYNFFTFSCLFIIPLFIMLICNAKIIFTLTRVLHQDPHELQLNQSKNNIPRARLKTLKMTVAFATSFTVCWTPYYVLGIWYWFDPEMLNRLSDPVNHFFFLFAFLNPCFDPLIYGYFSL
Muscarinic acetylcholine receptor M1 (Homo sapiens), sequence (P11229 whole entry, looked up): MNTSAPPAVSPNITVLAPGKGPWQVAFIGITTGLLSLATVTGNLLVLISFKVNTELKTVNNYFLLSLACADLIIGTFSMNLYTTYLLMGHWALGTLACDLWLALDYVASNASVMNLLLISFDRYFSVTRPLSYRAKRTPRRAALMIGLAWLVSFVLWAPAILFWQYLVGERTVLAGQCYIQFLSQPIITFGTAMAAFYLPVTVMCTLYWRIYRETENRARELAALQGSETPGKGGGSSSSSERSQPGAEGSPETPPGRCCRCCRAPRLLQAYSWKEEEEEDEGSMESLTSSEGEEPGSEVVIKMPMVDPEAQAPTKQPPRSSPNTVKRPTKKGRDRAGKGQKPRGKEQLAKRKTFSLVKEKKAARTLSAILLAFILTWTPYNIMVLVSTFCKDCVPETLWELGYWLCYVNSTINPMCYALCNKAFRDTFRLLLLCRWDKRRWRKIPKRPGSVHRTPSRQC

With `CC(CC1c2ccccc2CCc2ccccc21)CN(C)C` (stereo unspecified), the Potency entry in assay [1], in assay [2], in [3], in [6], in assay [7] and in assay [8] was “inactive” each time. Besides, the Potency entry in assay [10], in assay [11], in assay [12], in assay [13] and in [14] was “inactive” each time. Also, the outcome in [4] and in assay [5] was inactive. In addition, in assay [9], the Potency was 0.0365 µM (active).

For `CN(C)C(=O)C1(N2CCCCC2)CCN(CC[C@@]2(c3ccc(Cl)c(Cl)c3)CN(C(=O)c3ccccc3)CCO2)CC1`, the values for the Potency in [1] and in [16] were 22.7 µM (active) and 64.1 µM (active), respectively. Further, the Potency entry in [2], in [3], in assay [6], in [15], in assay [8] and in assay [10] was “inactive” throughout. Besides, in [13], the Potency result was “inactive”. Further, the outcome in assay [4] and in assay [5] was inactive.

For the compound `O=c1[nH]ncc2ccccc12`, the Potency entry in assay [1], in assay [2], in [3], in assay [17], in [15] and in assay [7] was “inactive” each time. Further, the Potency result in assay [18], in assay [19], in assay [20], in assay [8], in [9] and in assay [10] was “inactive” throughout. For the same compound, the Potency result in assay [11], in assay [12], in assay [13], in [14] and in assay [16] was “inactive” each time. Moreover, the result in assay [4] and in assay [5] was inactive.

On to `C#CCN[C@@H]1CCc2ccccc21`, for which the Potency entry in assay [1], in assay [2], in assay [3], in assay [6], in assay [7] and in [19] was “inactive” in each case. Further, the Potency result in assay [8], in [9], in assay [10], in assay [11], in [13] and in assay [14] was “inactive” throughout. The Potency result in assay [16] was “inactive”. The outcome in [4] and in [5] was inactive.

As to `O=C(O)C(Cc1cc(I)c(O)c(I)c1)c1ccccc1` (stereo unspecified), the Potency result in [1], in assay [2], in assay [3], in [6], in [15] and in assay [18] was “inactive” in each case. For the same compound, the Potency result in [19], in assay [20], in [8], in [9], in assay [12] and in assay [13] was “inactive” throughout. In [14], the Potency entry was “inactive”. The result in [4] and in [5] was inactive.

Regarding `COc1cc(-c2ccc(N=C=O)c(OC)c2)ccc1N=C=O`, the Potency result in [1], in assay [2], in [3], in [17], in [15] and in [7] was “inactive” each time. In addition, the Potency entry in [18], in assay [19], in [20], in assay [8], in assay [9] and in assay [10] was “inactive” throughout. Further, the Potency result in assay [11], in [13] and in assay [14] was “inactive” each time. The result in assay [4] and in assay [5] was inactive.

For the compound `O=C(CCCl)NCc1ccccc1`, the Potency result in [1], in [2], in assay [3], in assay [17], in assay [15] and in assay [7] was “inactive” in each case. Further, the Potency result in assay [18], in assay [19], in assay [20], in assay [8], in [9] and in assay [10] was “inactive” throughout. Also, the Potency entry in assay [11], in assay [12], in assay [13], in [14] and in [16] was “inactive” throughout. Further, the outcome in [4] and in assay [5] was inactive.

As to `CCOCCn1c(C2CCN(CCc3ccc(C(C)(C)C(=O)O)cc3)CC2)nc2ccccc21`, the Potency entry in assay [1], in assay [2], in [3], in assay [6], in assay [7] and in assay [18] was “inactive” throughout. Also, the Potency entry in assay [19], in assay [20], in assay [10], in [11], in assay [12] and in assay [13] was “inactive” each time. For the same compound, the Potency entry in assay [14] and in assay [16] was “inactive” in each case. Moreover, the result in [4] and in [5] was inactive.

These data come from PubChem BioAssay (Tox21).
